PostGolgi yeast: growth inhibition of a yeast mutant, post-Golgi transport screen | inhibition, % at 10 µM | AID 739 | 98,000 tested, 0.9% active | post-Golgi transport phenotypic cell assay;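 also: yeast cells grown in 1536-well plates; yeast grown about 18 h at 30C before absorbance read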
CYP2C19 activ: activators of human cytochrome P450 2C19; recombinant CYP2C19, luciferin-H EGE luminescence; active compounds read high; 0 = fully inhibited enzyme, 1 = untreated enzyme; P33261; 96,000 tested, under 10 active; activation factor at 5 µM; AID 1025;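 active = activation factor of at least 2 at 5 µM in the primary screen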;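 also: 0 = wells with 2.5 mM tranylcypromine and 1 = vehicle-only wells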
CYP2C9 inhib: inhibitors of human CYP2C9. P11712. CYP2C9 Supersomes, luciferin-H conversion, luminescence. inhibition, % at 5 µM. 96,000 tested, 20% active. AID 777;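 active = blocking of liver enzyme CYP2C9 beyond about 50% at 5 µM, limit read from the data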
Target sequence (P11712 whole entry, looked up): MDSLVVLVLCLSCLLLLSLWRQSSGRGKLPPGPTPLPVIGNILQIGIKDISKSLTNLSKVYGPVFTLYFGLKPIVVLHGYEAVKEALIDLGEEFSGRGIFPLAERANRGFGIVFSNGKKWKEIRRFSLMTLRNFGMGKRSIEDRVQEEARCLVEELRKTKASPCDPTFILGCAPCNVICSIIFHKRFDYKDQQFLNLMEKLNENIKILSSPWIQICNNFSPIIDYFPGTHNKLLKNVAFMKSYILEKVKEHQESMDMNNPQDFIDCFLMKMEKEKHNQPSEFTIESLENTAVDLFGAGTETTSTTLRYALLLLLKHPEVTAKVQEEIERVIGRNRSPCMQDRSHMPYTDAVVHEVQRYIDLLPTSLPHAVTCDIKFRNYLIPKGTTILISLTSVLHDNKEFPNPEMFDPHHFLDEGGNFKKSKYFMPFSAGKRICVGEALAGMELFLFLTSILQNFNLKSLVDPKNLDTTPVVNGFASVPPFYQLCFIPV
CYP2C9 act: CYP2C9 (human) activation | recombinant CYP2C9, luciferin-H conversion, luminescence; active compounds read high; factor 1 = untreated enzyme, 0 = blocked | activation factor at 5 µM | 96,000 tested, 1.4% active;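 active = activation factor of 2 or more for CYP2C9 at a 5 µM dose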;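 also: 0 = sulfaphenazole-blocked wells and 1 = vehicle-only wells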
PostGolgi ctrl: yeast control strain growth, post-Golgi counter-screen | efflux-deficient yeast background strain, growth absorbance A615, 16 h | inhibition, % at 10 µM | 98,000 tested, 5% active | AID 738
CYP2C19 inh: human CYP2C19 inhibition | P33261 | CYP2C19 Supersomes, luciferin-H EGE luminescence, 30 min | inhibition, % at 5 µM | 96,000 tested, 21% active;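 active = CYP2C19 inhibition above a set limit at 5 µM in the primary screen, cut at about 50% in these data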;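 also: plate controls were negative control wells for no effect and 2.5 mM tranylcypromine positive control for full effect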
Numbers without * were called inactive; . = no result shown. Rows were chosen to be rich in hits. Some 32% of all compounds tested hit in one or more screens of this group. Rule as the data show it, unless noted: active = inhibition above about 30%; inactive = the rest.

SMILES	PostGolgi yeast	CYP2C19 activ	CYP2C9 inhib	CYP2C9 act	PostGolgi ctrl	CYP2C19 inh
O=S(=O)(NCCc1csc(-c2cccnc2)n1)c1ccc2c(c1)OCCO2	-2	0.5	30	0.7	21	51*
O=C1C(C2=C(O)c3ccccc3C2=O)=Nc2ccccc21	-4	0.6	53*	0.5	-3	45
N#Cc1cc2c(nc1SCc1cccnc1)CCCCC2	44*	0.2	50	0.5	63*	80*
COc1ccc(NC(=O)C2CCCN2c2ccc(OC)c(OC)c2)cc1OC (stereo not drawn)	-4	0.8	32	0.7	-8	22
Cc1nnc(NC(=O)C2CCN(c3cnccn3)CC2)s1	-2	1.2	-7	1.1	3	-19
CCn1c(-c2cccc(Br)c2)n[nH]c1=S	-3	0.2	23	0.8	4	76*
CCNC(=S)NNC(=O)c1ccc(OC(F)F)cc1	-1	0.7	8	0.9	2	27
COc1ccccc1CNS(=O)(=O)c1cc(C)ccc1OC	6	0.1	-61	1.6	10	90*
COc1ccc(-c2nc(CCNS(=O)(=O)c3ccc4c(c3)OCCO4)cs2)cc1	-1	0	80*	0.2	23	98*
CC(C)(C)SCCNS(=O)(=O)c1ccc(F)cc1	-8	0.9	40	0.6	2	14
c1ccc(Cc2nn3c(-c4ccncc4)nnc3s2)cc1	-5	0	84*	0.2	16	99*
O=C(COc1ccc(Br)cc1CO)Nc1ccccc1F	-6	0	67*	0.3	23	95*
CS(=O)(=O)Nc1ccc(C(=O)Nc2ccc3c(c2)OCCO3)cc1	-4	1	-11	1.1	0	2
CCC1Oc2ccccc2N(CC(=O)Nc2ccc3c(c2)OCCO3)C1=O (stereo not drawn)	-3	.	.	.	8	.
COc1cccc(NC(=O)CSc2nnc(-c3ccc(C)cc3)o2)c1	9	1.2	7	0.9	8	-16
Cc1ccc(C(c2nnnn2Cc2cccs2)N2CCN(Cc3ccc4c(c3)OCO4)CC2)cc1 (stereo not drawn)	10	0.4	40	0.6	25	62*
CCOC(=O)N1CCC(NC(=O)c2cccc3c2C(=O)N(c2ccc(OC)cc2)C3)CC1	-1	0	98*	0	38*	97*
CC(C)C(NC(=O)C1CCC(C(C)(C)C)CC1)C(=O)NCc1cccnc1 (stereo not drawn)	1	0.5	51*	0.5	-2	52*
COc1ccc(-c2nc(CSCC(=O)NC3CCCc4ccccc43)c(C)o2)cc1 (stereo not drawn)	11	0.4	58*	0.4	11	63*
CC1CCN(C(=O)CSCc2ccc(Cl)cc2)CC1	-11	0.8	-7	1.1	4	20
CCC(=O)N[C@@H]1CC(C(C)(C)NC(=O)CC)CC=C1C (stereo partly drawn)	-2	1	8	0.9	-3	2
N#CC1=C(N)N2C(=C(C#N)C13CCN(Cc1ccccc1)CC3)Nc1ccccc12	-20	0.8	38	0.6	30*	18
COC(=O)CC(=O)CSc1nc2c(cc1C#N)CCCCC2	4	0.4	76*	0.2	10	62*
O=C(NCc1ccc2c(c1)OCO2)c1cc2ccccc2o1	1	0.7	89*	0.1	-2	30
CCc1c(C)c(C#N)c2nc3ccccc3n2c1N1CCN(c2cc(C)ccn2)CC1	26	0.8	67*	0.3	-3	22
SMILES	PostGolgi yeast	CYP2C19 activ	CYP2C9 inhib	CYP2C9 act	PostGolgi ctrl	CYP2C19 inh
CCc1ccc(N2CC(C(=O)N/N=C/c3cccc([N+](=O)[O-])c3)CC2=O)cc1 (stereo not drawn)	-5	0.8	69*	0.3	10	16
COc1cc(O)c2c(c1)OC(C)(C)CC2=O	-8	1	-8	1.1	-4	5
CCOC(=O)c1c(-c2ccc(C)s2)csc1NC(=O)c1cccs1	-6	1.2	10	0.9	9	-17
CCOC(=O)N1CCN(C(=O)C2CCCN(Cc3nc(-c4ccc(Cl)cc4)oc3C)C2)CC1 (stereo not drawn)	-6	1	-10	1.1	20	3
CCOC(=O)C(Cc1cc(C(C)=O)ccc1OC(C)C)C(=O)OCC	2	0.4	61*	0.4	0	60*
O=C(CCCCn1c(=O)c2ccccc2n(Cc2ccc(F)cc2)c1=O)NCc1ccco1	-13	0.2	85*	0.2	26	81*
Cc1cc(=O)[nH]c(SCCOc2ccc(OC(C)C)cc2)n1	0	0.3	75*	0.3	12	66*
Cc1cc(C(=O)COC(=O)CCC(=O)c2ccc3c(c2)OCCO3)c(C)n1Cc1ccco1	-1	0.3	68*	0.3	12	67*
CCCn1c(NCc2cccs2)nc2ccccc21	-7	0.9	-6	1.1	-7	7
Cc1ccc(-n2ncc3c(=O)[nH]c(SCC(=O)N4CCC(C)CC4)nc32)cc1C	-8	0.9	21	0.8	-3	8
COc1ccccc1N1CCN(C(=O)Cc2cccs2)CC1	-1	0.8	-3	1	38*	19
CCCOc1ccc(N2C(=O)CC(S/C(N)=N/N=C(\C)c3cccs3)C2=O)cc1 (stereo not drawn)	-6	0.9	27	0.7	2	6
COc1ccc(S(=O)(=O)N2CCC(C(=O)N3CCCCC3)CC2)cc1Cl	-9	0.1	20	0.8	4	92*
O=C(NCC(=O)N(c1cccnc1)C(C(=O)NC1CCCCC1)c1cccnc1)c1ccco1 (stereo not drawn)	16	1	0	1	4	-4
COc1ccc(S(=O)(=O)N2CCN(C(=O)c3ccco3)CC2)cc1OC	-14	0.6	-6	1.1	24	45
CC(C)c1nc(N2CCOCC2)c(C#N)c2c1CCC2	7	0.8	22	0.8	2	16
Cc1ccc(C(=O)NCCCCNC(=O)c2ccc(C)o2)o1	2	1.2	-11	1.1	-1	-17
COc1ccc(OC)c(N(CC(=O)Nc2cccnc2)S(C)(=O)=O)c1	0	0.4	33	0.7	4	56*
O=C(Nc1ccc(N2CCOCC2)nc1)c1ccc(Cl)cc1	-16	1.1	-14	1.1	18	-6
Cc1cc(=O)cc(C)n1-c1ccc2c(c1)nc(C)n2-c1ccccc1	.	1.1	-12	1.1	.	-6
CCOC(=O)N1CCN(S(=O)(=O)c2ccc(OC)c(Cl)c2)CC1	-4	0	-46	1.5	2	98*

Bioassay records as filed in PubChem.
